Assay results from PubChem BioAssay (NCI).
Several values for one entry are separate records, joined by “and”; a condition that tells them apart may be missing. Equal entries are not always repeated. About 83,000 compounds went through this panel and 20% of them were active in at least one assay; those are over-represented in the sample as a whole.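 The test compound was applied at a single concentration to cells in 96-well plates for 48 hours, and percent growth was recorded.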 Activity calls are given as the source filed them. Rule for the calls: active = growth percent below 10; inactive = the rest.

Experiments:
Test in all cases: NCI-60 one-dose screen, 48 h (100 = growth as untreated, 0 = no growth, -100 = all killed)
HCT-15 colon = tested on: HCT-15 colon
HT29 colon = tested on: HT29 colon
SNB-75 CNS = tested on: SNB-75 CNS
SNB-19 CNS = tested on: SNB-19 CNS
U251 CNS = conditions: 10 µM unless noted
PC-3 prostate = tested on: PC-3 prostate
SK-MEL-5 melanoma = tested on: SK-MEL-5 melanoma
UACC-62 melanoma = tested on: UACC-62 melanoma
LOX IMVI melanoma = conditions: 10 µM unless noted
SK-MEL-28 melanoma = tested on: SK-MEL-28 melanoma

Measured: growth

CCC(C)NC(=O)c1ccccc1C (stereo not drawn)
inactive: HCT-15 colon; 10 µM unless noted 96.3% | HT29 colon; 10 µM unless noted 97.4% | SNB-75 CNS; 10 µM unless noted 76.8% | SNB-19 CNS; 10 µM unless noted 97.9% | U251 CNS 102% | PC-3 prostate; 10 µM unless noted 101% | SK-MEL-5 melanoma; 10 µM unless noted 91% | UACC-62 melanoma; 10 µM unless noted 100% | LOX IMVI melanoma 95.7% | SK-MEL-28 melanoma; 10 µM unless noted 94.3%

N#Cc1c[nH]n2ccnc12
inactive: HCT-15 colon; 10 µM unless noted 104% | HT29 colon; 10 µM unless noted 91.2% | SNB-75 CNS; 10 µM unless noted 103% | SNB-19 CNS; 10 µM unless noted 108% | U251 CNS 92.4% | PC-3 prostate; 10 µM unless noted 97.9% | SK-MEL-5 melanoma; 10 µM unless noted 115% | UACC-62 melanoma; 10 µM unless noted 106% | LOX IMVI melanoma 96.1% | SK-MEL-28 melanoma; 10 µM unless noted 107%

O=C1C=CC[C@H](/C=C/c2ccccc2)O1
31.7% (inactive) and -11.8% (active): SK-MEL-5 melanoma; 10 µM unless noted
81.7% (inactive) and 6.21% (active): UACC-62 melanoma; 10 µM unless noted
12.8% (inactive) and -30% (active): U251 CNS
active: LOX IMVI melanoma 5.77% and -35.8%
40.3% (inactive) and -22.5% (active): SK-MEL-28 melanoma; 10 µM unless noted
33.4% (inactive) and -52.8% (active): HCT-15 colon; 10 µM unless noted
inactive: HT29 colon; 10 µM unless noted 29.8% and 28.4% | SNB-75 CNS; 10 µM unless noted 53.8% and 70.9% | SNB-19 CNS; 10 µM unless noted 66.3% and 17.5% | PC-3 prostate; 10 µM unless noted 20.2% and 13%

COc1cc(NCCCCCCCNC(C)C)c2nccc(C)c2c1
inactive: HCT-15 colon; 10 µM unless noted 89.2% and 58.5% | HT29 colon; 10 µM unless noted 53.7% and 14.2% | SNB-75 CNS; 10 µM unless noted 74.4% and 61.1% | SNB-19 CNS; 10 µM unless noted 90.9% and 74.2% | U251 CNS 80.8% and 61.3% | PC-3 prostate; 10 µM unless noted 58.1% and 75.9% | SK-MEL-5 melanoma; 10 µM unless noted 84.3% and 64.8% | LOX IMVI melanoma 92.5% and 54.7% | SK-MEL-28 melanoma; 10 µM unless noted 105% and 91.4%
88.2% (inactive) and 3.49% (active): UACC-62 melanoma; 10 µM unless noted

CS/C(=C\c1ccc(C(=O)c2ccc(C)cc2)n1C)S(C)=O (stereo not drawn)
inactive: HCT-15 colon; 10 µM 87.6% | HCT-15 colon; 100 µM 55.1% | HT29 colon; 10 µM 94% | HT29 colon; 100 µM 81.2% | SNB-75 CNS; 10 µM 96.1% | SNB-75 CNS; 100 µM 100% | SNB-19 CNS; 10 µM 91.3% | SNB-19 CNS; 100 µM 77.5% | U251 CNS 74.7% [100 µM] | PC-3 prostate; 10 µM 76.6% | PC-3 prostate; 100 µM 71.1% | SK-MEL-5 melanoma; 10 µM 81.2% | SK-MEL-5 melanoma; 100 µM 36.5% | UACC-62 melanoma; 10 µM 83.3% | UACC-62 melanoma; 100 µM 61.4% | LOX IMVI melanoma 99.4% | SK-MEL-28 melanoma; 10 µM 84.7% | SK-MEL-28 melanoma; 100 µM 74.9%

Cc1cc(NC(=O)NC(=O)c2ccccc2N(C)C)ccc1Oc1ncc(Br)cn1
active: U251 CNS -43.4% | SK-MEL-5 melanoma; 10 µM unless noted 2.16% and 0.678%
-15.9% (active) and 17% (inactive): HT29 colon; 10 µM unless noted
-10.1% (active) and 25.9% (inactive): PC-3 prostate; 10 µM unless noted
-28.2% (active) and 12.9% (inactive): SNB-75 CNS; 10 µM unless noted
inactive: SNB-19 CNS; 10 µM unless noted 29.2% and 42.7% | UACC-62 melanoma; 10 µM unless noted 30.4% and 37% | LOX IMVI melanoma 27.3% and 49.7% | SK-MEL-28 melanoma; 10 µM unless noted 68.1%
-31% (active) and 31% (inactive): HCT-15 colon; 10 µM unless noted

C/C(CC(C)C)=N/NC(N)=S
inactive: HCT-15 colon; 10 µM unless noted 79.4% | HT29 colon; 10 µM unless noted 56.1% | SNB-75 CNS; 10 µM unless noted 99.3% | SNB-19 CNS; 10 µM unless noted 107% | U251 CNS 79.3% | PC-3 prostate; 10 µM unless noted 93.4% | SK-MEL-5 melanoma; 10 µM unless noted 99.5% | UACC-62 melanoma; 10 µM unless noted 105% | LOX IMVI melanoma 95.4% | SK-MEL-28 melanoma; 10 µM unless noted 106%

CSc1nc(N)c(N)c(N)n1
inactive: HCT-15 colon; 10 µM unless noted 111% | HT29 colon; 10 µM unless noted 88.8% | SNB-75 CNS; 10 µM unless noted 97.5% | SNB-19 CNS; 10 µM unless noted 100% | U251 CNS 95.8% | PC-3 prostate; 10 µM unless noted 71.4% | SK-MEL-5 melanoma; 10 µM unless noted 101% | UACC-62 melanoma; 10 µM unless noted 101% | LOX IMVI melanoma 101% | SK-MEL-28 melanoma; 10 µM unless noted 113%

CCC(C)(O)CCC(C)(O)CC (stereo not drawn)
inactive: HCT-15 colon; 10 µM unless noted 112% | HT29 colon; 10 µM unless noted 113% | SNB-75 CNS; 10 µM unless noted 108% | SNB-19 CNS; 10 µM unless noted 105% | U251 CNS 104% | PC-3 prostate; 10 µM unless noted 98.6% | SK-MEL-5 melanoma; 10 µM unless noted 104% | UACC-62 melanoma; 10 µM unless noted 108% | LOX IMVI melanoma 98.1% | SK-MEL-28 melanoma; 10 µM unless noted 124%

Cc1ccc(C(=O)c2ccc(C)cc2)cc1
inactive: HCT-15 colon; 10 µM unless noted 99.8% and 102% | HT29 colon; 10 µM unless noted 95.4% and 102% | SNB-75 CNS; 10 µM unless noted 86.4% and 99.5% | SNB-19 CNS; 10 µM unless noted 86.9% and 105% | U251 CNS 94.1% and 105% | PC-3 prostate; 10 µM unless noted 95.8% and 92.5% | SK-MEL-5 melanoma; 10 µM unless noted 95.6% and 100% | UACC-62 melanoma; 10 µM unless noted 92.7% and 101% | LOX IMVI melanoma 100% and 90.4% | SK-MEL-28 melanoma; 10 µM unless noted 111% and 106%

Cc1cc(-c2ccc(N=Nc3c(C)nn(-c4ccc(S(=O)(=O)O)cc4)c3O)c(C)c2)ccc1N=Nc1ccc(O)c(C(=O)O)c1
inactive: HCT-15 colon; 10 µM unless noted 97.9% | HT29 colon; 10 µM unless noted 115% | SNB-75 CNS; 10 µM unless noted 99.9% | SNB-19 CNS; 10 µM unless noted 99.9% | U251 CNS 99.1% | PC-3 prostate; 10 µM unless noted 98.2% | SK-MEL-5 melanoma; 10 µM unless noted 98.7% | UACC-62 melanoma; 10 µM unless noted 91.2% | LOX IMVI melanoma 95.4% | SK-MEL-28 melanoma; 10 µM unless noted 106%
